This passage reports max response and Potency results from PubChem BioAssay (Tox21).

Values without a mark were called inactive. Inconclusive results are not listed. Active and inactive are the calls of the source. Calls come from the whole dose curve; as a rule, active = well fitted curve in the direction sought with a large enough effect in the repeat runs; inconclusive = weak or mixed curves; inactive = no such curve, though single readings can be large; an effect the other way counts as inactive or inconclusive.

A short description of assay [1]: qHTS RealTime-Glo MT Cell Viability Assay in HEK293 cells - 40 hour (AID 1224874). Note: nearly all actives have a fitted effect of over 50% in size. Note: potency is the fitted concentration of half-maximal effect. As to conditions: RealTime-Glo luminescence; max response: active compounds read low. In short, it runs like this:
(§1)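 HEK293 cells mixed with RealTime-Glo reagents (NanoLuc plus cell-permeant prosubstrate) at 600 cells/well, preincubated 5 h at 37 C/5% CO2, then given 23 nL compound in DMSO. Nonlytic luminescence from viable cells was read at 0, 8, 16, 24, 32 and 40 h.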
(qHTS replaces the single test concentration by a dilution series.)

Assay [2] can be described thus: A CellTox Green Cytotoxicity Assay to monitor cytotoxicity in HEK293 cells - 24 hour (AID 1224875). Note: nearly all actives have a fitted effect of over 45% in size. Note: potency is the fitted concentration of half-maximal effect. In short, it runs like this:
(§2)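 HEK293 cells premixed with CellTox Green dye were seeded at 600 cells/well and left 5 h at 37 C/5% CO2 before pin transfer of 23 nL compound in DMSO. Fluorescence from dye bound to dead-cell DNA was read during 40 h treatment.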

A short description of assay [3]: A CellTox Green Cytotoxicity Assay to monitor cytotoxicity in HepG2 cells - 16 hour (AID 1224876). Note: nearly all actives have a fitted effect of over 45% in size. Note: potency is the fitted concentration of half-maximal effect. In a few lines:
(§3)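 HepG2 cells were seeded together with the CellTox Green dye at 600 cells/well, left 5 h at 37 C/5% CO2, then given compounds in DMSO. Fluorescence from dye bound to dead-cell DNA was read repeatedly over 40 h of treatment at 37 C.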

The nature of assay [4]: qHTS RealTime-Glo MT Cell Viability Assay in HepG2 cells - 32 hour (AID 1224877). Note: nearly all actives have a fitted effect of over 55% in size. Note: potency is the fitted concentration of half-maximal effect. In a few lines: (§4)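 HepG2 cells (600/well) were dispensed with RealTime-Glo reagents, incubated 5 h at 37 °C, then treated with compounds in DMSO for up to 40 h. Nonlytic NanoLuc luminescence reflecting viable cells was read at each stated time point.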
A short description of assay [5]: A CellTox Green Cytotoxicity Assay to monitor cytotoxicity in HepG2 cells - 24 hour (AID 1224878). Note: nearly all actives have a fitted effect of over 45% in size. Note: potency is the fitted concentration of half-maximal effect. In short, it runs like this:
as §3

Assay [6] is described as follows: A CellTox Green Cytotoxicity Assay to monitor cytotoxicity in HepG2 cells - 40 hour (AID 1224879). Note: nearly all actives have a fitted effect of over 40% in size. Note: potency is the fitted concentration of half-maximal effect. In short, it runs like this:
as §3

The nature of assay [7]: qHTS RealTime-Glo MT Cell Viability Assay in HEK293 cells - 0 hour (AID 1224880). Note: nearly all actives have a fitted effect of over 45% in size. Note: potency is the fitted concentration of half-maximal effect. In a few lines: as §1
A short description of assay [8]: A CellTox Green Cytotoxicity Assay to monitor cytotoxicity in HEK293 cells - 32 hour (AID 1224881). Note: nearly all actives have a fitted effect of over 40% in size. Note: potency is the fitted concentration of half-maximal effect. In a few lines: as §2
Assay [9] in a line: A CellTox Green Cytotoxicity Assay to monitor cytotoxicity in HepG2 cells - 0 hour (AID 1224882). Note: nearly all actives have a fitted effect of over 35% in size. In a few lines: as §3
A short description of assay [10]: A CellTox Green Cytotoxicity Assay to monitor cytotoxicity in HepG2 cells - 32 hour (AID 1224883). Note: nearly all actives have a fitted effect of over 50% in size. Note: potency is the fitted concentration of half-maximal effect. In a few lines:
as §3

The nature of assay [11]: A CellTox Green Cytotoxicity Assay to monitor cytotoxicity in HEK293 cells - 8 hour (AID 1224884). Note: nearly all actives have a fitted effect of over 35% in size. Note: potency is the fitted concentration of half-maximal effect. In a few lines: as §2
Assay [12] can be described thus: qHTS RealTime-Glo MT Cell Viability Assay in HepG2 cells - 16 hour (AID 1224885). Note: nearly all actives have a fitted effect of over 50% in size. Note: potency is the fitted concentration of half-maximal effect. In a few lines: as §4
The nature of assay [13]: qHTS RealTime-Glo MT Cell Viability Assay in HEK293 cells - 24 hour (AID 1224886). Note: nearly all actives have a fitted effect of over 50% in size. Note: potency is the fitted concentration of half-maximal effect. In a few lines:
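HEK293 cells seeded with NanoLuc/prosubstrate reagent, rested 5 h at 37 C, then dosed and kept at 37 C up to 40 h. Nonlytic real-time luminescence from viable cells read at 0, 8, 16, 24, 32 and 40 h.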

Assay [14] is described as follows: qHTS RealTime-Glo MT Cell Viability Assay in HEK293 cells - 8 hour (AID 1224887). Note: nearly all actives have a fitted effect of over 50% in size. Note: potency is the fitted concentration of half-maximal effect. In a few lines: as §1
Assay [15] in a line: A CellTox Green Cytotoxicity Assay to monitor cytotoxicity in HEK293 cells - 16 hour (AID 1224888). Note: nearly all actives have a fitted effect of over 35% in size. Note: potency is the fitted concentration of half-maximal effect. In a few lines:
as §2

Assay [16] is described as follows: qHTS RealTime-Glo MT Cell Viability Assay in HepG2 cells - 0 hour (AID 1224889). Note: nearly all actives have a fitted effect of over 50% in size. Note: potency is the fitted concentration of half-maximal effect. In short, it runs like this: as §4
Assay [17] can be described thus: A CellTox Green Cytotoxicity Assay to monitor cytotoxicity in HepG2 cells - 8 hour (AID 1224890). Note: nearly all actives have a fitted effect of over 45% in size. Note: potency is the fitted concentration of half-maximal effect. In short, it runs like this: as §3
The nature of assay [18]: qHTS assay to identify small molecule antagonists of the estrogen receptor alpha (ER-alpha) signaling pathway using the BG1 cell line in the presence of 0.1 nM 17-beta-estradiol - cell viability counter screen (AID 1259241). Note: nearly all actives have a fitted effect of over 40% in size. Note: potency is the fitted concentration of half-maximal effect. In short, it runs like this: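 Live-cell protease activity (CellTiter-Fluor fluorescence, 30 min) was read in the same wells after VM7Luc4E2 cells had been exposed to compounds with 0.1 nM 17beta-estradiol for 22 hr at 37C.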

A short description of assay [19]: qHTS assay to identify small molecule antagonists of the androgen receptor (AR) signaling pathway using the MDA cell line in the presence of 0.5 nM R1881 - cell viability counter screen (AID 1259242). Note: nearly all actives have a fitted effect of over 45% in size. Note: potency is the fitted concentration of half-maximal effect. In short, it runs like this: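 MDA-kb2 cells (human breast carcinoma, stably carrying MMTV-luciferase reporter) were exposed to compounds with 0.5 nM R1881 (final) for 16 hr at 37C, 0% CO2; viability then read as live-cell protease fluorescence (CellTiter-Fluor, 30 min) in the same wells.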

Assay [20] can be described thus: qHTS RealTime-Glo MT Cell Viability Assay in HepG2 cells - 8 hour (AID 1224873). Note: nearly all actives have a fitted effect of over 55% in size. In a few lines: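 HepG2 cells mixed with RealTime-Glo MT reagents (NanoLuc plus cell-permeant prosubstrate) were seeded at 600 cells/well, incubated 5 h at 37 C/5% CO2, then pinned with compounds in DMSO; nonlytic luminescence tracked viability during 40 h treatment.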
% is set by controls: 0 for no effect and ±100 for the full control effect.

For the compound `O=S(=O)(O)CCCN1CCOCC1`, in assay [1], the max response was 12.7%. Besides, the Potency result in assay [2], in assay [3], in assay [4], in assay [5], in assay [6] and in assay [7] was “inactive” in each case. The Potency entry in [8], in assay [9], in assay [10], in assay [11], in assay [12] and in [13] was “inactive” each time. Moreover, the Potency result in assay [14], in [15], in assay [16], in assay [17], in assay [18] and in assay [19] was “inactive” in each case.
As for `Clc1cc(Cl)c(-c2c(Cl)c(Cl)cc(Cl)c2Cl)cc1Cl`, the Potency result in assay [20], in assay [2], in [3], in assay [4], in assay [5] and in assay [6] was “inactive” throughout. Besides, the Potency result in [7], in assay [8], in assay [10], in [12], in assay [14] and in assay [15] was “inactive” throughout. Moreover, the Potency entry in [17], in [18] and in assay [19] was “inactive” throughout.
Consider `COc1cc(C(=O)NS(=O)(=O)c2ccccc2C)ccc1Cc1cn(C)c2ccc(NC(=O)OC3CCCC3)cc12`, for which, in [1], the max response was -0.13%. The Potency result in [2], in assay [3], in assay [4], in [5], in assay [6] and in assay [7] was “inactive” in each case. Besides, the Potency entry in assay [8], in assay [9], in assay [10], in [11], in assay [12] and in [13] was “inactive” throughout. For the same compound, the Potency entry in assay [14], in assay [15], in [16], in [17], in [18] and in assay [19] was “inactive” in each case.
As to `O=C1C=CC(=O)N1c1ccccc1`, the Potency was 11 µM (active) in [1]; 12.3 µM (active) in assay [2]; 19.5 µM (active) in assay [3]; 12.3 µM (active) in assay [4]; 13.8 µM (active) in assay [5]; 12.3 µM (active) in assay [6]. In addition, the Potency in assay [8] was 11 µM (active); in assay [10], 13.8 µM (active); in assay [11], 24.5 µM (active); in assay [12], 15.5 µM (active); in assay [13], 12.3 µM (active); in assay [14], 43.6 µM (active). Besides, the Potency in [15] was 13.8 µM (active); in [17], 34.7 µM (active); in [18] it was 61.1 µM (active); in assay [19], 61.1 µM (active). For the same compound, the Potency result in assay [7], in assay [9] and in [16] was “inactive” each time.
For the compound `Cc1nc(Nc2ncc(C(=O)Nc3c(C)cccc3Cl)s2)cc(N2CCN(CCO)CC2)n1`, the Potency result in [20], in assay [2], in [8], in assay [9], in assay [11] and in assay [15] was “inactive” in each case. Further, the Potency entry in assay [17] and in [19] was “inactive” in each case. The Potency in assay [5] is 26.8 µM (active); in [6], 26.8 µM (active); in assay [7], 26.8 µM (active); in [10], 26.8 µM (active); in [13], 30.1 µM (active); in [16], 23.9 µM (active).
For `c1cc[nH]c1`, in assay [1], the max response was 10.9%. The Potency entry in [2], in [3], in assay [4], in assay [5], in assay [7] and in [8] was “inactive” each time. Moreover, the Potency entry in [9], in [10], in assay [11], in [12], in [13] and in [14] was “inactive” in each case. For the same compound, the Potency result in [15], in assay [16], in [17], in [18] and in [19] was “inactive” throughout.
For the compound `CCCCCCCCCCCCN(CCO)CCO`, the Potency is 38.7 µM (active) in [1]; 54.7 µM (active) in [2]; 43.5 µM (active) in [3]; 43.5 µM (active) in assay [4]; 19.4 µM (active) in assay [6]; 54.7 µM (active) in assay [8]. For the same compound, the Potency in assay [10] is 17.3 µM (active); in assay [12], 48.8 µM (active); in assay [13], 43.5 µM (active); in assay [19] it was 60.9 µM (active). In addition, the Potency entry in assay [9] and in assay [18] was “inactive” throughout.
In the case of `CCN(CC)CCNc1ccc(CO)c2sc3ccccc3c(=O)c12`, the Potency in [1] is 16.9 µM (active); in assay [3] it was 16.9 µM (active); in [4], 23.9 µM (active); in assay [5], 16.9 µM (active); in [6], 13.4 µM (active); in assay [10], 13.4 µM (active). Besides, the Potency in assay [12] is 23.9 µM (active); in [13], 16.9 µM (active). Also, the Potency result in assay [2], in assay [7], in assay [8], in assay [11], in assay [15] and in [16] was “inactive” in each case.
